Sampled rows, rich in hits. Any-hit rate of the full collection: about 2.7%.
KDM5B inhibitor: KDM5B demethylase inhibition. Q9UGL1. KDM5B demethylase, FDH-coupled NADH fluorescence (FDH is formaldehyde dehydrogenase). Potency, µM (series often up to 57.7 µM), actives largely listed as inhibitors. hit rate 2.6% among 220,000. AID 1347165; further: potency means the concentration at half of the fitted maximal effect; 0% is about no effect; nearly all actives have a fitted effect of over 70% in size
Target sequence (Q9UGL1 whole entry, looked up): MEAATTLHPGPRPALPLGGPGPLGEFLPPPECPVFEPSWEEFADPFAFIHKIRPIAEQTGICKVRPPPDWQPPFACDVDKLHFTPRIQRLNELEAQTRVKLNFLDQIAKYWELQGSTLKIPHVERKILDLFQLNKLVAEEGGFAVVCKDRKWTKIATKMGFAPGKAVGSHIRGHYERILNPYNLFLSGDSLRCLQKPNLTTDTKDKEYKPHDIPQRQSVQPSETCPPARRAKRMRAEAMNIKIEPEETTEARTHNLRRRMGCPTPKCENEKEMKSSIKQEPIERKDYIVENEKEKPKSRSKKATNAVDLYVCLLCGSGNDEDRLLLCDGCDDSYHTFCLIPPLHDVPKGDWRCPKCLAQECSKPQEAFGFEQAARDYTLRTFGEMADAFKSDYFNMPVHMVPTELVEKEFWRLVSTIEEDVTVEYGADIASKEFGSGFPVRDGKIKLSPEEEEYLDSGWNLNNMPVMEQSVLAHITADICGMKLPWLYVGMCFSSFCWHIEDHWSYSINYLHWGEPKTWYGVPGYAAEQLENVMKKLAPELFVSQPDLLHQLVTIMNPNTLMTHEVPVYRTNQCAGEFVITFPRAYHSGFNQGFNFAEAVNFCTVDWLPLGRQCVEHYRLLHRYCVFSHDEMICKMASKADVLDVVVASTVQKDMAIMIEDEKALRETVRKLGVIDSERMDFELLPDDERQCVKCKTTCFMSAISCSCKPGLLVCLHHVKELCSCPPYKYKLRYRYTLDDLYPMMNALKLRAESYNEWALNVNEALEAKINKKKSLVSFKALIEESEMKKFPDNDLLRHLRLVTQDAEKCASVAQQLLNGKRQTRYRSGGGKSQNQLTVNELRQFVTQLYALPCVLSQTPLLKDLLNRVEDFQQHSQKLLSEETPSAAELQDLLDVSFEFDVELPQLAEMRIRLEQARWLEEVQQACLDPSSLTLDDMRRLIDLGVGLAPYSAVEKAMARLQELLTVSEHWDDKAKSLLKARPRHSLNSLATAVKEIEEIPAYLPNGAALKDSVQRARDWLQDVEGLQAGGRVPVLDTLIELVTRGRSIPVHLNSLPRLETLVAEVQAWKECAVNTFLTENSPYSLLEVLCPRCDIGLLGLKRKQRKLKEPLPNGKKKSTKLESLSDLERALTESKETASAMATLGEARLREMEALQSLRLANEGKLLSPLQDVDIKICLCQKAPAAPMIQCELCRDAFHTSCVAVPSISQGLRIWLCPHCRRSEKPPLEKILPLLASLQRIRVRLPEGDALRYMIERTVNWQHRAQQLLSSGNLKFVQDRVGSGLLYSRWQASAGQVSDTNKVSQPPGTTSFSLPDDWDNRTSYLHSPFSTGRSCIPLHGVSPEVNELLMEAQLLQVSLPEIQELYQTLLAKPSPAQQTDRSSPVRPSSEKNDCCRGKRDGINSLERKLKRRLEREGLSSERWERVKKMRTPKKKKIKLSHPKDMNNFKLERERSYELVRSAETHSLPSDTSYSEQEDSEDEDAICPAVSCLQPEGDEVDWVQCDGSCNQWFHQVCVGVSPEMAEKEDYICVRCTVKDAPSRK
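qHTS format, multiple compound concentrations. Buffer 50 mM HEPES pH 7.5/0.01% Tween-20; 200 nM KDM5BΔAP final; 10 min compound preincubation; substrate-mix levels 12.5 µM peptide, 25 µM α-KG, 0.25 mM NAD⁺; 30 min RT; ΔRFU.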
IP6K1 inh: inhibitors of human IP6K1; IP6K1 kinase, ADP-Glo luminescence, 2 h; stronger effect = lower value; activity change, % (series mostly up to about 58 µM); Q92551; hit rate 0.81% among 140,000; in the data active means activity change below about -25%; further: on the % scale 0 is the no-effect control and ±100 the full control effect
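ADP-Glo luminescence measures ADP made by human IP6K1 during a 2 h RT reaction with ATP/IP6 (mix at 1.3 mM/130 uM); top library doses 57.5 and 19.1 uM final.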
IP6K1 conf: human IP6K1 inhibition, confirmatory | shares compounds with IP6K1 inh | recombinant IP6K1 kinase, ADP-Glo luminescence, 2 h | Potency, µM (titrated, usually from 49 µM), for the others: at the top dose activity change, negative = inhibition, most hits filed as inhibitors | hit rate 13% among 1,200 | AID 1645852; further: potency means the concentration at half of the fitted maximal effect; on the % scale 0 is the no-effect control and ±100 the full control effect; nearly all actives have a fitted effect of over 65% in size
Numbers without * were called inactive; i = inactive; ? = inconclusive; · = no result shown. Unless noted, the call rests on the fitted dose curve; in most records, active means well fitted inhibition curve with a large enough effect; inconclusive means small, poorly fitted or top-dose-only effect; inactive means no such curve, though single readings can be large or run the other way.

SMILES	KDM5B inhibitor	IP6K1 inh	IP6K1 conf
Cc1c(CN(C)CC2(O)CCCN(Cc3ccc(C(C)C)cc3)C2=O)cnn1C (stereo not given)	i	-37*	-6%
CCCCNC(=O)CN1CCN(c2ccc(C(=O)O)cc2NS(=O)(=O)c2cccs2)CC1	i	·	·
COc1cc(OC)c(NC(=O)C2=C(C)C(=O)OC23CCCCCC3)cc1Cl	i	-100*	-13%
COc1cc(C(=O)Nc2ccc(C)c(S(=O)(=O)N3CCCCCC3)c2)cc(OC)c1OC	i	·	·
N#Cc1nc(C2CC2)oc1N1CCN(Cc2ccc(Cl)cc2)CC1	i	·	·
CC(C)NC(=O)CSc1nc(NC2CC2)c2ccccc2n1	i	·	·
C#CCNC(=O)CCc1ccco1	i	·	·
O=C(NCc1ccc(Cl)cc1)c1cn2cc(-c3ccc(F)cc3)sc2n1	·	17	·
COc1ccc(C(=O)NCc2nnc3ccc(-c4ccc(C)c(C)c4)nn23)c(OC)c1	?	-13	·
COc1ccc(F)cc1-c1cccc(C(=O)NCC(=O)NCCc2ccc(F)cc2)c1	·	12	·
COc1ccc(OCC2CC3(CCCCC3)CN2C(=O)Cc2cccc(F)c2)cc1 (stereo not given)	·	11	·
Cc1n[nH]c(C)c1C(N)C(=O)N1CCCCCCC1 (stereo not given)	i	7	·
FC(F)(F)c1ccccc1-c1nc(NCc2cccs2)c2ccccc2n1	·	·	-3%
CCc1cnc2c(c1SCCC(C)C)c(=O)n(C)c(=O)n2C	i	-28*	-18%
COc1cccc(CNC(=O)Nc2cccc(-c3ccc(N4CCOCC4)nn3)c2)c1	i	-39*	?
Cn1c(SCC(=O)Nc2ccccc2)nnc1-c1ccccc1	i	-34*	-5%
CC1=C(C(=O)OC(C)C)C(c2cccc([N+](=O)[O-])c2)C(C(=O)OC2CN(C(c3ccccc3)c3ccccc3)C2)=C(N)N1 (stereo not given)	·	1	0%
Cc1cc(NC(=O)c2cccc(NC(=O)/C=C/CN(C)C)c2)ccc1Nc1nccc(-c2cccnc2)n1	·	-34*	?
CCc1nc2ccc(C(=O)NCc3ccc(N(C)C)cc3)cc2nc1CC	i	-26*	-16%
CC(C)C12CN3CC(C(C)C)(CN(C1)C3c1c[nH]c3ccccc13)C2=O (stereo not given)	i	·	·
CCOc1ccc(-c2cc(C(=O)Nc3ccc(NC(C)=O)cc3)no2)cc1	?	-27*	-5%
COC(=O)C1=C(C)N(CC(C)C)C(=O)NC1c1ccc(Br)s1 (stereo not given)	i	·	·
CC1=NN(c2ccccc2)C(=O)C1	·	-32*	-14%
CCN1/C(=C/C=C2/SC(=Nc3cccc4ncccc34)N(C)C2=O)Sc2ccccc21	i	·	·
COc1cccc(-c2ccc3c(N)c(C(=O)Nc4cc(F)ccc4F)sc3n2)c1	i	18	·
SMILES	KDM5B inhibitor	IP6K1 inh	IP6K1 conf
S=C(NCc1ccccc1)Nc1ccccc1Br	i	·	·
Cc1ccc(-c2ccccc2CN2CCN(C(=O)NC3CCCC3)CC2)cc1Cl	·	-6	·
O=S(=O)(c1ccc(-c2cc(C(F)(F)F)on2)s1)N1CCN(c2cccc(Cl)c2)CC1	i	-33*	61%
Cc1ccc(OCC(=O)Nc2ccc3nc(SCC(N)=O)sc3c2)cc1	i	8	·
O=C(NCc1ccc(Cl)cc1)C1CCN(c2nccc(Nc3ccccc3F)n2)CC1	·	11	·
Cc1cc(-c2cnc(N)c3c(-c4ccc5scnc5c4)csc23)n(C)n1	·	-31*	?
COc1cc2c(cc1OC)-c1c(c(C(=O)N3CCC(C(N)=O)CC3)nn1-c1ccccc1F)C2	i	·	·
CCCn1nc(C)c(-c2cc(C(=O)N3CCc4c(nc5cc(-c6ccccc6)[nH]n5c4=O)C3)[nH]n2)c1C	?	22	·
Cc1cccc(NC(=S)NCCc2ccccc2)c1	i	·	·
C#CCNC(=O)c1nc(-c2cccnc2)c2ccccn12	i	0	·
Cc1cnc(C(=O)NC2C[C@H]3CC[C@@H](C2)N3C(=O)CCC2CCCCC2)cn1 (stereo not given in full)	·	10	·
COc1ccc(Cn2c(=O)c(C(=O)N3CCN(C(=O)c4ccc(C(F)(F)F)cc4)CC3)nc3cccnc32)cc1	·	-10	·
FC(F)(F)c1ccccc1-c1nc(NCc2ccc(-c3ccc(Cl)c(Cl)c3)cc2)c2ccccc2n1	·	·	-4%
CCC(NC(=O)CCc1ncc(-c2ccccc2F)o1)c1ccc(OC)cc1 (stereo not given)	i	·	·
CC(=O)Nc1cccc(-c2nnc(SCC(=O)c3cc([N+](=O)[O-])ccc3Cl)o2)c1	?	-31*	?
Cc1ccccc1Oc1nc2c(c(=O)n(C)c(=O)n2C)n1C	i	·	·
CSc1ncc(C(=O)NCc2ccccc2Cl)c(C)n1	i	·	·
CCCNC(=O)N1CCc2c(sc3ncnc(N4CCN(C)CC4)c23)C1	28µM*	-3	·
Cn1cnc2cc(-c3ccc(F)cc3)cc(C(=O)NCCc3cnc[nH]3)c21	?	-31*	?
CC(C)n1ncc2cc(C(=O)NCc3ccccc3OC(F)(F)F)cnc21	i	·	·
c1ccc(-c2nnc([C@H]3CCN(C4CCC4)C3)o2)cc1	?	0	·
O=C(Cc1ccccc1)Nc1sc2c(c1C(=O)Nc1cccc(Cl)c1)CCCCC2	i	-29*	3%
CCCCN(Cc1ccccc1)c1ccc(NS(=O)(=O)c2ccc(C)cc2C)cc1C(=O)O	i	·	·
Cc1nc2cc(NC(=O)COc3cccc(Cl)c3)ccc2o1	i	·	·
Cc1ccc(NCc2cccn2-c2nnc(N3CCC(C(=O)NCCc4ccc(Cl)cc4)CC3)s2)cc1	i	-25*	37%
SMILES	KDM5B inhibitor	IP6K1 inh	IP6K1 conf
CN(C)CCCOCC1(C)COc2ccc(C(=O)Nc3ccccc3)cc2N1 (stereo not given)	?	-6	·
COc1cc(C2c3c(oc4ccccc4c3=O)C(=O)N2c2nnc(C(C)C)s2)cc(OC)c1OC (stereo not given)	i	-26*	6%
CCOC(=O)N1CCN(Cc2nc3cc(NC(=O)c4ccccc4[N+](=O)[O-])ccc3n2C(C)C)CC1	i	-14	·
CCCCn1c(CCC(=O)Nc2cc(C)ccc2C)nc2c1c(=O)[nH]c(=O)n2CCC	i	·	·
CN(Cc1ccc(F)cc1)c1ccc2ncc(Nc3ccncc3)n2n1	?	-6	·
COCC(=O)N1CCc2c(sc3ncnc(N4CCN(C)CC4)c23)C1	i	-1	·
COc1ccccc1-c1ccnc(N[C@H]2CO[C@H]3[C@@H]2OC[C@@H]3NC(=O)c2ccc(C)cc2)n1	?	0	·
CN(C)c1cc(CNC(=O)c2ccc3c(c2)CCC(=O)N3)ccn1	i	·	·
COc1cc(OC)cc(C(=O)Nc2cc(-c3nc4ccccc4[nH]3)ccc2C)c1	?	-25*	14%
CC(C)(C)Cn1c(N)nc2ccc(-c3[nH]c(C(C)(C)C)nc3-c3ccc(F)cc3)nc21	·	-25*	6%
CN(C)c1cccc(C(=O)NC2CCN(c3cc(-c4ccc(F)cc4)[nH]n3)CC2)c1	i	24	·
Cc1ccc(/C=C/C(=O)NC2CCCC2)c(C)c1	i	·	·
CNC(=O)NC(=O)CN(Cc1ccc(C)cc1)C1CC1	i	·	·
